MITF primary – human MITF inhibition, primary screen | O75030 | AlphaScreen MITF homodimerization, bead proximity signal | inhibition, % at 2.6 µM | 650,000 tested, 0.91% active; in the data active = inhibition above about 50%
FBW7 act – human FBW7 E3 ligase activation, primary screen; Q969H0; AlphaScreen FBW7–phospho-cyclin E peptide binding, activator screen; normalized activity (activation), % at 26.1 µM; 650,000 tested, 0.13% active; AID 1259310; in the data active = normalized activity above about 1.9%;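 also: purified mutant Fbw7 with reduced substrate affinity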
TEAD-YAP inh – TEAD-YAP interaction inhibition. 640,000 tested, 1.4% active. HEK-TIYL cells, TEAD-Gal4/YAP UAS-luciferase luminescence. inhibition, % at 9.12 µM; in the data active = inhibition above about 32%
GPR151 activ – activates the human receptor GPR151. AID 1508602. 650,000 tested, 1% active. activation, % at 11.2 µM. PathHunter beta-arrestin GPR151 cells, luminescence. Q8TDV0; in the data active = activation above about 4.9%
Target sequence (Q8TDV0 whole entry, looked up): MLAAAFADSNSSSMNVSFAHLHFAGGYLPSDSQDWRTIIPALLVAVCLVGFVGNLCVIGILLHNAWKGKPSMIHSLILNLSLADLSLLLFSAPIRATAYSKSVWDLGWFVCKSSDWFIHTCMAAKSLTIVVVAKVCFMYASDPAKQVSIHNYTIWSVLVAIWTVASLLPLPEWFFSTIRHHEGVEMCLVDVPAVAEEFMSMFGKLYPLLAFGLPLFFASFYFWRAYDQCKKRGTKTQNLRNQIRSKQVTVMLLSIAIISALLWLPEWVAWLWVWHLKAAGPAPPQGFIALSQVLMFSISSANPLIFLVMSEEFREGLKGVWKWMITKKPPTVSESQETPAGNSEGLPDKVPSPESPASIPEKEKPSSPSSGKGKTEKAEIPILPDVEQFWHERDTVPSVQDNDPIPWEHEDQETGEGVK
Large screens that a line does not name were inactive; ! = not active in a repeat. In the library only some 3.5% were active in any assay of this set; here they are far more common.

O=C(O)C1Nc2ccc([N+](=O)[O-])cc2C2C=CCC12 (stereo unspecified)	MITF primary 85.3
COc1ccc(/C=C2\SC(=O)NC2=Nc2ccc(C)cc2)c(OC)c1	TEAD-YAP inh 57.6
CCC(C)c1ccc(OCC(=O)NCc2cccnc2)cc1 (stereo unspecified)	none
N#Cc1cnc(SCc2cc(=O)n3ccccc3n2)nc1N	FBW7 act 16.4
O=C(NC1CC1)c1ccc2cncc(-c3ccsc3)c2n1	TEAD-YAP inh 71.2
CC(NCCN1CCNCC1)c1cc(C(C)(C)C)cc2c1CCC2(C)C (stereo unspecified)	TEAD-YAP inh 64
Oc1cccc(-c2cnn3c(NCc4ccccn4)ccnc23)c1	TEAD-YAP inh 56
Cc1cc(NC(=O)Cn2c3c(c4ccccc42)CCC3)no1	TEAD-YAP inh 57.4
O=C(Nc1nccs1)c1ccc(OCc2ccc3ccccc3n2)cc1	FBW7 act 5.6
COc1cccc(C(=O)Nc2sc3c(c2C(N)=O)CCC(C)C3)c1 (stereo unspecified)	none
COc1cc(/C=C2/C(=O)N(c3cccc(Cl)c3)N=C2C)ccc1Oc1ccc([N+](=O)[O-])cc1C(F)(F)F	TEAD-YAP inh 42
c1ccc(Nc2nc3nonc3nc2Nc2ccccc2)cc1	TEAD-YAP inh 36
CC(C)CCNC(=O)CN(C(=O)c1snc(C(N)=O)c1N)c1ccc(F)cc1	none
Nc1nccc(-c2ccc3nc(C4COc5ccc(C(=O)NCCc6ccccn6)cc5C4)[nH]c3c2)n1 (stereo unspecified)	FBW7 act 9.0
CCOC(=O)CCCCC(=O)c1[nH]c(=O)[nH]c1CNc1ccc(Br)cc1	none
COc1ccc(OCC(=O)N/N=C(\C)CC(=O)Nc2ccc(Br)cc2)cc1	none
CCN(CC)C(=O)C1CCCN(c2nc(N)c3ncn(-c4ccccc4)c3n2)C1 (stereo unspecified)	TEAD-YAP inh 46
CC(=C/c1ccccc1)/C=N/NC(=O)c1ccccn1	none
Cc1ccc(C)c(Cn2nnc(C(=O)Nc3ccc(Br)cc3)c2N)c1	none
Cc1ccccc1-n1c(C)cc(/C=C2/C(=N)N3C=CSC3=NC2=O)c1C	TEAD-YAP inh 97
CC(C)(C)c1ccc(C(=O)Nc2cccc3c(=O)[nH][nH]c(=O)c23)cc1	TEAD-YAP inh 76
COc1cccc(CC(=O)NCC2CCC3(CCN(Cc4ccccn4)CC3)O2)c1 (stereo unspecified)	none
c1ccc(-c2ncn(-c3ccc(Nc4nccc(-c5cccc(N6CCOCC6)c5)n4)cc3)n2)nc1	TEAD-YAP inh 80.2
Cc1nc2sc(C(c3ccc(F)c(F)c3)N3CCCC3)c(O)n2n1 (stereo unspecified)	none
O=C(Nc1cccc(F)c1)c1ccc(Oc2ccccc2)cc1	none
c1ccc(-n2cnc3c(NCc4nc5ccccc5[nH]4)nc(-c4ccc(N5CCOCC5)nc4)nc32)cc1	TEAD-YAP inh 44
O=[N+]([O-])c1ccccc1-c1ccc(/C=N/NC(=S)NC2CCS(=O)(=O)C2)o1 (stereo unspecified)	none
CC(=NCCCN1CCOCC1)c1c(C)[nH]n(-c2ccc(Br)cc2Br)c1=O	none
C=CC[C@@H]1CC=C[C@@H](C)N1C(=O)CC1(c2cccc(OC)c2)CC(=O)N(CCOC)C1=O (stereo partly specified)	none
Nc1nnc(CC(=O)N2CCCCC2)s1	FBW7 act 2.1
COc1ccccc1NC(=S)c1ccccn1	none
CC(Nc1cccc2ccccc12)C(=O)N/N=C/c1ccc(O)cc1 (stereo unspecified)	TEAD-YAP inh 34.4
Cc1ccc(S(=O)(=O)Nc2cccc(C(=O)NCc3cccnc3)c2)cc1	TEAD-YAP inh 58.1
CC(=O)NC1=NN(C(C)=O)C(C)(c2ccc3ccccc3c2)S1 (stereo unspecified)	none
COc1cc(Nc2nc(Nc3ccc(-n4ccnc4)cc3)nc3c2ncn3-c2ccsc2)cc(OC)c1OC	TEAD-YAP inh 44
CSC1=C(C#N)C(c2cccs2)C2=C(CCCC2=O)N1 (stereo unspecified)	none
COCCn1c(C)c(C)n2c3c(=O)n(CC(=O)OCc4ccccc4)c(=O)n(C)c3nc12	none
Cc1ccc(N=Cc2sc3ccccc3c2O)cc1C	TEAD-YAP inh 74
CCOC(=O)c1ccc(OCC2c3cc(OC)c(OC)cc3CCN2C(=O)c2ccc(F)cc2)cc1 (stereo unspecified)	none
Oc1ccc(Nc2nc3nonc3nc2Nc2ccccc2)cc1	none
Cc1cc(C)nc(/N=C(\N)Nc2cccc(OCc3ccccc3)c2)n1	TEAD-YAP inh 50
O=C(c1cc(C2CC2)on1)N1CCCC1	none
CCN1C=C(C(=O)OC)C(c2cccc(OCc3ccccc3)c2)C(C(=O)OC)=C1	FBW7 act 2.0
CCC(Nc1ccc(Br)cc1)C(=O)N/N=C/c1cc([N+](=O)[O-])ccc1O (stereo unspecified)	TEAD-YAP inh 42.7
O=c1c(Cl)c(Cl)cnn1-c1ccc(Cl)c(C(F)(F)F)c1	TEAD-YAP inh 85.7

Screening results: PubChem BioAssay, The Scripps Research Institute Molecular Screening Center
